This excerpt belongs to a sample that is enriched for hits.
Pf Dd2 growth: Plasmodium falciparum Dd2 growth inhibition. P. falciparum Dd2 growth, SYBR Green, 72 h. Potency, µM (top dose mostly 28.9 µM), inactives show top-dose activity, negative = inhibition, hits mostly inhibitors. 120,000 compounds, 4.3% hits. AID 1347417; active means well fitted inhibition curve with a large enough effect;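 further: plate controls were DMSO vehicle for no effect and reference drug for full effect; nearly all actives have a fitted effect of over 65% in size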
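Infected erythrocytes (Dd2, 0.3% parasitemia, 2.5% hematocrit final) are added to compound in RPMI-1640/Albumax II medium, grown 72 h at 37C in low oxygen, then lysed with saponin/Triton-X containing SYBR Green and read by fluorescence.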
Starred values were filed as active, the others as inactive; i = inactive; [ ] = remark or other dose. Potency means the concentration at half of the fitted maximal effect.

SMILES	Pf Dd2 growth
Cc1noc2ncnc(N3CCC4(CC3)CC(c3ccccc3)CN(C)C4)c12 (stereo not given)	11µM*
OC(c1nc(Nc2ccc(Cl)cc2)n[nH]1)C1CC1 (stereo not given)	i
CC(=O)N1Cc2ccccc2CC2(CCCCN2CC2CCOCC2)C1 (stereo not given)	-17%
Cc1ccc(NC(=O)N2CCc3c(C(=O)NCc4ccncc4)cccc32)cc1	-9%
CSc1ccc(-c2ccc(=O)n3c2[C@@H]2C[C@@H](CN(S(=O)(=O)c4cccs4)C2)C3)cc1	8.9µM*
COc1ccc(CNC(=O)C2Cn3cccc3C(=O)N2)cc1OC (stereo not given)	6%
CCC1(N2CCN(C(=O)COc3ccc(Cl)cc3C)CC2)CCN(C(=O)NC)C1 (stereo not given)	-35%
CCNC(=O)N[C@H]1[C@H](O)[C@H](O)C[C@@H]1C1CCCCC1	-19%[44.1 µM]
COCc1nnc2n1CCC(NC(=O)COc1ccc(F)cc1)CC2 (stereo not given)	i
CN(C)CCNC(=O)c1cc2c(n1C)CCN(Cc1ccccc1)C2	13µM*
COCCN1CC(CO)C2(CCN(Cc3cccc(C#N)c3)CC2)C1 (stereo not given)	-7%
CC(CNC(=O)Cn1c(-c2cccs2)cc2ccccc21)c1ccccc1 (stereo not given)	11µM*
CN1C(=O)[C@@H]2C[C@@H](CN2C(=O)c2ccc3c(c2)OCO3)Oc2ccccc21	12%[44.1 µM]
CCOC(=O)CCNC(=O)N1CCc2c(nc3cc(-c4ccccc4)[nH]n3c2=O)C1	i
COc1ccc(-c2cc3ccc(O)c(CN4CCOCC4)c3oc2=O)cc1OC	10µM*
CCS(=O)(=O)Nc1ccc(C2(C(=O)NCc3ccc(F)cc3F)CCCCC2)cc1	i
NCc1cccc(-c2cccc(Cl)c2)c1	13µM*
Cc1ccc(NC(=O)C2CCCN(S(=O)(=O)c3ccccc3)CCC(=O)NCC2)cc1 (stereo not given)	33%
CC(C)C1CN(CC2CCC(N)CC2)CCC(=O)N1Cc1ccc(F)cc1 (stereo not given)	-14%
N[C@H]1CN(C(=O)c2ccc(Cn3cnnn3)cc2)C[C@@H]1C1CC1	-9%
Cc1ccc(C)c(NC(=O)N2CC(n3cc(COc4ccccc4)nn3)C2)c1	-8%
COc1ccc(NC(=O)c2c(-c3cnn(C)c3NCc3ccccc3)noc2C)cc1	i
O=C(NCCN1CCCCC1)C1CCN(C(=O)N2CC3CC(C2)[C@H]2CCCC(=O)N2C3)CC1 (stereo not given in full)	7%
COC(=O)CNC(=O)C1CN(S(=O)(=O)c2cccnc2)CC12CCCCC2 (stereo not given)	-2%
CCN(CC)C(=O)[C@@H]1CCC[C@@H](NCc2cccc(Cl)c2)CN(C)C(=O)C1	i
SMILES	Pf Dd2 growth
O=C1NC(C(=O)O)Cn2cccc21 (stereo not given)	31%
CCNC(=O)N[C@H]1CO[C@H]2[C@@H]1OC[C@@H]2Nc1nccc(-c2ccc(OC)cc2)n1	i
CC1(C)[C@H](Cc2cc(CN3CCCCC3)on2)C[C@@H]1NCc1ccccn1	-6%[44.1 µM]
Cc1nnnn1-c1ccc(C(=O)Nc2ccc3c(c2)C(=O)N2CCC[C@H]2C(=O)N3)cc1	0%
O=C(OCC1CCCO1)c1ccc2c(c1)N(Cc1ccccc1Cl)C(=O)c1ccccc1S2(=O)=O (stereo not given)	8.9µM*
CCc1nc2c(NS(=O)(=O)c3cccnc3)cccn2n1	-8%
CC1(C)[C@H]2CC[C@@H](CNC(=O)c3ccncc3)[C@@H]1C2	-12%[44.1 µM]
CC1CCC2(CC1)NC(=O)N(CC(=O)Nc1ccccc1C(F)(F)F)C2=O (stereo not given)	i
COc1ccc(C2(C(=O)NCc3ccc4ccccc4c3)CCOCC2)cc1	-8%
Cc1cnn(CC(=O)N2CCC(Cn3c(C)cnc3C3CC3)CC2)c1	-12%
COc1cccc(C(=O)N2CCC(c3nn(Cc4ccccc4)c(=O)[nH]3)CC2)c1	i
COc1cc(NC(=O)N2CCCC2c2nncn2C2CCCC2)cc(OC)c1 (stereo not given)	-7%
CCc1ncc(C(=O)NC(c2ccc(C)cc2)c2cccs2)cn1 (stereo not given)	10µM*
O=C(Cc1c[nH]c2ncc(-c3cccnc3)cc12)Nc1ccc(C(F)(F)F)cc1	-25%[44.1 µM]
CN1CC(=O)N(C2CCC2)Cc2c(NC3CCCCC3)ncnc21	i
CN(Cc1cccn1C)C(=O)c1ccccc1Cl	9%[44.1 µM]
COc1cc(CNC(=O)C2Cn3cccc3C(=O)N2)cc(OC)c1 (stereo not given)	32%
COc1cccc(CN2CCC3(C2)NC(=O)c2ccccc2O3)c1 (stereo not given)	13µM*
Cc1nc(-c2ccc(F)cc2)cc([C@H]2CN3CC[C@H]2C[C@@H]3CNC(=O)Nc2cccc(C#N)c2)n1	-13%
COc1ccccc1N1CCN(c2ncc3c(n2)CCN(Cc2ccccc2C)C3)CC1	11%
Cc1ccc(C2C=C(c3ccc(Cl)cc3)Nc3nc(NS(=O)(=O)c4ccccc4)nn32)cc1 (stereo not given)	20%
CCOc1ccc(CNC(=O)Cn2nc(N3CCN(c4ccccc4)CC3)ccc2=O)cc1	-2%
CCc1ccc(N(CC)C(=O)c2sc3nc4n(c(=O)c3c2C)CCCC4)cc1	11µM*
COc1cccc(CSc2nc(-c3ccccc3OC)nc3c2Cc2c(CO)cnc(C)c2O3)c1	5µM*
COCc1noc([C@@H]2CC(F)(F)CN2S(=O)(=O)c2ccccc2)n1	-7%
SMILES	Pf Dd2 growth
O=C(c1ccco1)n1nc(-c2ccc(Cl)cc2)nc1NCc1ccc(F)cc1	61%
O=C(CC1CCCC1)N1CCC(N2CC3CC(C2)[C@H]2CCCC(=O)N2C3)CC1 (stereo not given in full)	-3%
CCCOCc1cc(CN2CCN(c3ccccc3OC)CC2)c(O)c2ncccc12	2.8µM*
CCC(C)Nc1ccc2nncn2n1 (stereo not given)	0%
CNC(C)c1ccncc1 (stereo not given)	5%[44.1 µM]
c1ccc(Nc2cc3c(cn2)CN(Cc2cnc[nH]2)CCN3)cc1	-5%[44.1 µM]
COc1ccc(F)cc1-c1cccc(COc2ccc3c(cnn3CC[S+](C)(=O)[O-])c2)c1	-29%
CCN1CCN(Cc2cn(-c3ccccc3F)nc2-c2cc(C)sc2C)CC1	11µM*
O=C(O)CCC(=O)N1Cc2ccccc2CC2(CCCCN2Cc2ccncc2)C1 (stereo not given)	13%
CC(C)N1CCC(N2CCN(Cc3cn[nH]c3-c3cccc(F)c3)CC2CCO)CC1 (stereo not given)	4%
O=C(NCc1ccco1)N1CC(n2cc(COc3ccccc3)nn2)C1	-12%
Cc1cc(C)cc(NC(=O)N2CCCC(Cn3cnc4cccnc43)C2)c1 (stereo not given)	-11%
CN(CC1CCOC1)C(=O)C1CCCC1 (stereo not given)	23%[5.79 µM]
CCC(=O)NCCC1CCN(C(=O)Nc2ccc(C)cc2)CC1	-6%
Fc1cccc(CN2CCNc3cc(Nc4ccccc4)ncc3C2)c1	-18%[44.1 µM]
